# Results published in PubChem BioAssay (EPA / NIEHS).
# Active and inactive are the calls of the source. The calls were made as follows: active = hit-call score of the fitted dose curve at least 0.9, where 1 is the maximum; inactive = score below 0.9.
# Legend:
# [1] = read-out: TIMP metallopeptidase inhibitor 2 (TIMP2), TIMP2 (gene 7077); experiment: BSK_KF3CT_TIMP2: BioMAP Diversity Plus: KF3CT Assay for TIMP metallopeptidase inhibitor 2 (TIMP2) Biomarker Activity (AID 2283071); conditions: primary human keratinocytes with fibroblasts; actives raise or lower the signal
# In short: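 TIMP-2 measured by ELISA at 24 h in human keratinocyte/fibroblast primary co-cultures exposed to chemicals. Both increases and decreases were fitted against DMSO. Parallel cultures were stained with SRB for total protein as an overt-cytotoxicity check.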
# [2] = read-out: Transforming growth factor beta 1 (TGFb1), TGFB1 (gene 7040); experiment: BSK_KF3CT_TGFb1: BioMAP Diversity Plus: KF3CT Assay for Transforming growth factor beta 1 (TGFb1) Biomarker Activity (AID 2283072); conditions: primary human keratinocytes with fibroblasts; actives raise or lower the signal
# In short: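 ELISA quantifies TGF-b1 at 24 h post-dose in a primary human skin co-culture of keratinocytes and fibroblasts, with gain or loss judged against DMSO. Parallel SRB total-protein staining flags overt cytotoxicity.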
# [3] = read-out: C-C motif chemokine 2 (Homo sapiens) (UniProt P13500); experiment: BSK_KF3CT_MCP1: BioMAP Diversity Plus: KF3CT Assay for Monocyte Chemoattractant Protein 1 (MCP1/CCL2) Biomarker Activity (AID 2283073); conditions: primary human keratinocytes with fibroblasts; actives raise or lower the signal
# In short: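 Biomarker MCP-1 is measured by ELISA in primary human keratinocytes co-cultured with foreskin fibroblasts, 24 h after chemical treatment; DMSO serves as the negative control and activity baseline.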
# [4] = read-out: Matrix Metallopeptidase 9 (MMP9), MMP9 (gene 4318); experiment: BSK_KF3CT_MMP9: BioMAP Diversity Plus: KF3CT Assay for Matrix Metallopeptidase 9 (MMP9) Biomarker Activity (AID 2283074); conditions: primary human keratinocytes with fibroblasts; actives raise or lower the signal;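 as to AC50: MMP9 protein level quantified by ELISA in the co-culture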
# In short: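 ELISA read-out of MMP-9 at 24 h post-dosing in a co-culture of human skin keratinocytes and foreskin fibroblasts. Gain or loss of signal was fitted in both directions against DMSO.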
# [5] = read-out: urokinase plasminogen activator (uPA), PLAU (gene 5328); experiment: BSK_KF3CT_uPA: BioMAP Diversity Plus: KF3CT Assay for urokinase plasminogen activator (uPA) Biomarker Activity (AID 2283075); conditions: primary human keratinocytes with fibroblasts; actives raise or lower the signal
# In short: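 Skin co-culture (keratinocytes + foreskin fibroblasts), human primary; 24 h post-dose; uPA by ELISA; gain/loss fit vs DMSO baseline.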
# CD40, CD40 (gene 958) [6] = experiment: BSK_LPS_CD40: BioMAP Diversity Plus: LPS Assay for CD40 Biomarker Activity (AID 2283076); conditions: primary human HUVEC with PBMC; actives raise or lower the signal
# In short: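 Using a multiplexed primary human co-culture (umbilical vein endothelium plus PBMC), CD40 was read by ELISA 24 h after dosing, with cytotoxicity tracked by sulforhodamine B staining of parallel cultures and activity fitted bidirectionally versus DMSO.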
# [7] = read-out: E-selectin (Homo sapiens) (UniProt P16581); experiment: BSK_LPS_Eselectin: BioMAP Diversity Plus: LPS Assay for Eselectin Biomarker Activity (AID 2283077); conditions: primary human HUVEC with PBMC; actives raise or lower the signal
# In short: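 Dose chemical onto LPS-driven HUVEC/PBMC co-culture; after 24 h, run ELISA for E-selectin; fit up- and down-going responses relative to DMSO control.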
# [8] = read-out: Interleukin-8 (IL8), CXCL8 (gene 3576); experiment: BSK_LPS_IL8: BioMAP Diversity Plus: LPS Assay for Interleukin-8 (IL8) Biomarker Activity (AID 2283078); conditions: primary human HUVEC with PBMC; actives raise or lower the signal
# In short: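 In this LPS system, chemical-treated human umbilical vein endothelium/PBMC co-cultures were harvested at 24 h for IL-8 ELISA.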
# [9] = BSK_LPS_SRB: Viability Assessment in the BioMAP Diversity Plus: LPS Assay (AID 2283079); conditions: primary human HUVEC with PBMC;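 also: total protein by sulforhodamine B absorbance as a cytotoxicity measure; measured one day after compound addition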
# In short: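 Cytotoxicity endpoint in human endothelial–PBMC co-culture: 24 h exposure, then SRB (0.1%) staining, 560 nm read.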
# [10] = read-out: Interleukin-1 alpha (IL1a), IL1A (gene 3552); experiment: BSK_LPS_IL1a: BioMAP Diversity Plus: LPS Assay for Interleukin-1 alpha (IL1a) Biomarker Activity (AID 2283080); conditions: primary human HUVEC with PBMC; actives raise or lower the signal
# In short: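 Primary human HUVEC and PBMC co-culture stimulated with LPS is dosed and harvested at 24 h. Both increases and decreases in ELISA-measured IL-1a are scored relative to DMSO.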
# [11] = read-out: Monocyte Chemoattractant Protein-1 (MCP1), CCL2 (gene 6347); experiment: BSK_LPS_MCP1: BioMAP Diversity Plus: LPS Assay for Monocyte Chemoattractant Protein-1 (MCP1) Biomarker Activity (AID 2283081); conditions: primary human HUVEC with PBMC; actives raise or lower the signal;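 as to AC50: secreted MCP-1 protein quantified by ELISA in culture supernatant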
# In short: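 Values derive from bidirectional fitting against DMSO of ELISA-measured MCP-1 in a human primary endothelial and mononuclear cell co-culture, 24 h after chemical addition under LPS activation.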
# [12] = BSK_LPS_PGE2: BioMAP Diversity Plus: LPS Assay for Prostaglandin E2 (PGE2) Biomarker Activity (AID 2283082); conditions: primary human HUVEC with PBMC; actives raise or lower the signal;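 as to AC50: secreted prostaglandin E2 measured by ELISA in LPS-stimulated co-culture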
# In short: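 PGE2 release measured by ELISA in an LPS-activated co-culture of human umbilical vein endothelial cells and peripheral blood mononuclear cells, read at 24 h post-dosing. DMSO served as baseline for bidirectional curve fitting.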
# [13] = read-out: Macrophage colony-stimulating factor (MCSF), CSF1 (gene 1435); experiment: BSK_LPS_MCSF: BioMAP Diversity Plus: LPS Assay for Macrophage colony-stimulating factor (MCSF) Biomarker Activity (AID 2283083); conditions: primary human HUVEC with PBMC; actives raise or lower the signal
# In short: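 Bidirectional fit versus DMSO of ELISA-measured M-CSF in co-cultured human umbilical vein endothelial cells and PBMC, sampled 24 h after dosing.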
# [14] = read-out: Tissue Factor, F3 (gene 2152); experiment: BSK_LPS_TissueFactor: BioMAP Diversity Plus: LPS Assay for Tissue Factor Biomarker Activity (AID 2283084); conditions: primary human HUVEC with PBMC; actives raise or lower the signal
# In short: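 Read-out: CD142 ELISA, 24 h. System: LPS-driven human endothelial/PBMC co-culture. Analysis: up- or down-signal fitted against DMSO.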
# [15] = read-out: Tumor necrosis factor (Homo sapiens) (UniProt P01375); experiment: BSK_LPS_TNFa: BioMAP Diversity Plus: LPS Assay for Tumour Necrosis Factor alpha (TNFa) Biomarker Activity (AID 2283085); conditions: primary human HUVEC with PBMC; actives raise or lower the signal;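 as to AC50: TNFa protein level quantified by ELISA in the co-culture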
# In short: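 TNFa was quantified by ELISA in LPS-activated co-cultures of human endothelial cells and PBMC, 24 h post-dosing. Both increases and decreases versus DMSO were fitted.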
# [16] = read-out: Vascular cell adhesion molecule 1 (VCAM1), VCAM1 (gene 7412); experiment: BSK_LPS_VCAM1: BioMAP Diversity Plus: LPS Assay for Vascular cell adhesion molecule 1 (VCAM1) Biomarker Activity (AID 2283086); conditions: primary human HUVEC with PBMC; actives raise or lower the signal
# In short: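 VCAM-1 quantified by ELISA in an LPS-activated co-culture of human endothelial cells and peripheral blood mononuclear cells, read 24 h post-treatment. Fitted in both directions versus DMSO; parallel SRB staining flags overt cytotoxicity.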
# CD38, CD38 (gene 952) = experiment: BSK_SAg_CD38: BioMAP Diversity Plus: SAg Assay for CD38 Biomarker Activity (AID 2283087); conditions: primary human HUVEC with PBMC; actives raise or lower the signal
# In short: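 CD38 quantified by ELISA (fluorescence) in a superantigen-activated endothelial cell–PBMC co-culture at 24 h post-dose. Activity fitted in both directions relative to DMSO; parallel SRB and Alamar Blue cytotoxicity read-outs.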
# CD40, CD40 (gene 958) [17] = experiment: BSK_SAg_CD40: BioMAP Diversity Plus: SAg Assay for CD40 Biomarker Activity (AID 2283088); conditions: primary human HUVEC with PBMC; actives raise or lower the signal
# In short: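 Endpoint derived by fitting increases or decreases versus DMSO controls. CD40 is detected by fluorescence ELISA in a human vascular co-culture of endothelium and PBMC at 24 h.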
# CD69, CD69 (gene 969) = experiment: BSK_SAg_CD69: BioMAP Diversity Plus: SAg Assay for CD69 Biomarker Activity (AID 2283089); conditions: primary human HUVEC with PBMC; actives raise or lower the signal;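 as to AC50: cell surface CD69 protein quantified by ELISA with fluorescence detection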
# In short: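 HUVEC co-cultured with PBMC were dosed with chemical, and CD69 was measured by ELISA with fluorescence read-out 24 h later. Bidirectional curve fitting used DMSO as negative control and activity baseline.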
# Sequence of Tumor necrosis factor (Homo sapiens) (P01375 whole entry, looked up): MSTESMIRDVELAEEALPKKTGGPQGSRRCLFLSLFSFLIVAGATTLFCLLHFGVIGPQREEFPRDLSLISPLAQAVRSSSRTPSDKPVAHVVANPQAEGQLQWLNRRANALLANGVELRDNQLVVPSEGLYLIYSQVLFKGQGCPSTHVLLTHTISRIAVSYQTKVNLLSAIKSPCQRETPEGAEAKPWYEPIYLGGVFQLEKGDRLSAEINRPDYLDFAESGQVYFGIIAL
# Sequence of E-selectin (Homo sapiens) (P16581 whole entry, looked up): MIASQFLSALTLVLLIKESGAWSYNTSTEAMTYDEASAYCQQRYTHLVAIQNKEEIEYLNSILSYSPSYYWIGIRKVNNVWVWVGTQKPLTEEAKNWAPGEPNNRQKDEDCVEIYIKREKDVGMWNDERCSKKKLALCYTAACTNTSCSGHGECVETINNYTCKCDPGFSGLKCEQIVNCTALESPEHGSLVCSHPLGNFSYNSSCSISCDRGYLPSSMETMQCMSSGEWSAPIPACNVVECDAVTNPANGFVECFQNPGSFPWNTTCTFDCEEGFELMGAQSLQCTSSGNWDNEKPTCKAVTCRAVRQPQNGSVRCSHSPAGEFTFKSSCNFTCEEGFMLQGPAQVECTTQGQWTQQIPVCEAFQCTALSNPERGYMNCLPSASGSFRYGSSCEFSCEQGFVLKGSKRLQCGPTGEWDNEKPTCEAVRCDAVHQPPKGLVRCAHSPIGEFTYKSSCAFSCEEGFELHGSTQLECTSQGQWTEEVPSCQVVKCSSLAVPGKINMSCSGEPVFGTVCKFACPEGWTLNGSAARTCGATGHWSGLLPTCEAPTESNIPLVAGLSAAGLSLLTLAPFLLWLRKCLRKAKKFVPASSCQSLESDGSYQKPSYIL
compound,measurement,setting,value
CCCSP(=O)(OCC)SCCC,outcome,[1],inactive
same,outcome,[2],inactive
same,outcome,[3],inactive
same,outcome,[4],inactive
same,outcome,[5],inactive
same,outcome,"CD40, CD40 (gene 958) [6]",inactive
same,outcome,[7],inactive
same,outcome,[8],inactive
same,outcome,[9],inactive
same,outcome,[10],inactive
same,outcome,[11],inactive
same,outcome,[12],inactive
same,outcome,[13],inactive
same,outcome,[14],inactive
same,outcome,[15],inactive
same,outcome,[16],inactive
same,outcome,"CD38, CD38 (gene 952)",inactive
same,outcome,"CD40, CD40 (gene 958) [17]",inactive
same,outcome,"CD69, CD69 (gene 969)",inactive
CCOP(=S)(Oc1cnc(C(C)(C)C)nc1)OC(C)C (stereo unspecified),AC50,[1],38.4 µM (active)
same,outcome,[2],inactive
same,outcome,[3],inactive
same,AC50,[4],27.1 µM (active)
same,outcome,[5],inactive
same,AC50,"CD40, CD40 (gene 958) [6]",37.9 µM (active)
same,AC50,[7],30.9 µM (active)
same,AC50,[8],30.5 µM (active)
same,AC50,[9],30.3 µM (active)
same,AC50,[10],36.7 µM (active)
same,AC50,[11],32.2 µM (active)
same,AC50,[12],31.8 µM (active)
same,AC50,[13],32.6 µM (active)
same,AC50,[15],36.5 µM (active)
same,AC50,[16],32.5 µM (active)
same,AC50,"CD38, CD38 (gene 952)",36.2 µM (active)
same,AC50,"CD40, CD40 (gene 958) [17]",30.8 µM (active)
same,AC50,"CD69, CD69 (gene 969)",30 µM (active)
CSc1nc(NC(C)C)nc(NC(C)C)n1,outcome,[1],inactive
same,outcome,[2],inactive
same,outcome,[3],inactive
same,outcome,[4],inactive
same,outcome,[5],inactive
same,outcome,"CD40, CD40 (gene 958) [6]",inactive
same,outcome,[7],inactive
same,outcome,[8],inactive
same,outcome,[9],inactive
same,outcome,[10],inactive
same,outcome,[11],inactive
same,outcome,[12],inactive
same,outcome,[13],inactive
same,AC50,[15],4.47 µM (active)
same,outcome,[16],inactive
same,outcome,"CD38, CD38 (gene 952)",inactive
same,outcome,"CD40, CD40 (gene 958) [17]",inactive
same,outcome,"CD69, CD69 (gene 969)",inactive
CNC(=O)Oc1cccc2c1OC(C)(C)O2,outcome,[1],inactive
same,outcome,[2],inactive
same,outcome,[3],inactive
same,outcome,[4],inactive
same,outcome,[5],inactive
same,AC50,"CD40, CD40 (gene 958) [6]",13.6 µM (active)
same,AC50,[7],20 µM (active)
same,AC50,[8],25.2 µM (active)
same,outcome,[9],inactive
same,outcome,[10],inactive
same,outcome,[11],inactive
same,outcome,[12],inactive
same,AC50,[13],20 µM (active)
same,AC50,[15],32.9 µM (active)
same,AC50,[16],20 µM (active)
same,AC50,"CD38, CD38 (gene 952)",35.1 µM (active)
same,outcome,"CD40, CD40 (gene 958) [17]",inactive
same,outcome,"CD69, CD69 (gene 969)",inactive
C[N+]1(C)CCCCC1,outcome,[1],inactive
same,outcome,[2],inactive
same,outcome,[3],inactive
same,outcome,[4],inactive
same,outcome,[5],inactive
same,outcome,"CD40, CD40 (gene 958) [6]",inactive
same,outcome,[7],inactive
same,outcome,[8],inactive
same,outcome,[9],inactive
same,outcome,[10],inactive
same,outcome,[11],inactive
same,outcome,[12],inactive
same,outcome,[13],inactive
same,outcome,[14],inactive
same,outcome,[15],inactive
same,outcome,[16],inactive
same,outcome,"CD38, CD38 (gene 952)",inactive
same,outcome,"CD40, CD40 (gene 958) [17]",inactive
same,outcome,"CD69, CD69 (gene 969)",inactive
N#CSCSC#N,AC50,[1],5.72 µM (active)
same,AC50,[2],5.17 µM (active)
same,AC50,[3],5.31 µM (active)
same,AC50,[4],6.04 µM (active)
same,AC50,[5],6.91 µM (active)
same,AC50,"CD40, CD40 (gene 958) [6]",5.33 µM (active)
same,AC50,[7],6.28 µM (active)
same,AC50,[8],5.94 µM (active)
same,AC50,[9],5.37 µM (active)
same,AC50,[10],5.46 µM (active)
same,AC50,[11],10.6 µM (active)
same,AC50,[12],5.66 µM (active)
same,AC50,[13],5.23 µM (active)
same,outcome,[14],inactive
same,AC50,[15],3.89 µM (active)
same,AC50,[16],5.56 µM (active)
same,AC50,"CD38, CD38 (gene 952)",5.28 µM (active)
same,AC50,"CD40, CD40 (gene 958) [17]",7.73 µM (active)
same,AC50,"CD69, CD69 (gene 969)",7.16 µM (active)
